# Results taken from PubChem BioAssay (EPA / NIEHS).
# Active and inactive are the calls of the source. Rule for the calls: active = hit-call score of the fitted dose curve at least 0.9, where 1 is the maximum; inactive = score below 0.9.
# Assays:
# Details in all cases: mRNA level, 48 h; actives raise or lower the signal
# [1] = read-out: Cytochrome P450 (CYP1A1), CYP1A1 (gene 1543); experiment: LTEA_HepaRG_CYP1A1: Life Technologies and Expression Analysis (LTEA) Assay for Cytochrome P450 (CYP1A1) using HepaRG (AID 2283454)
# Outline: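 Differentiated human HepaRG cells, after 48 h plating, exposed in duplicate for 48 h in serum-free induction medium to 8 half-log concentrations up to 100 uM in 0.5% DMSO. CYP1A1 mRNA by qRT-PCR, normalized to ACTB/GAPDH/POLR2A; bidirectional fit versus DMSO.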
# [2] = read-out: CFLAR gene, CFLAR (gene 8837); experiment: LTEA_HepaRG_CFLAR: Life Technologies and Expression Analysis (LTEA) Assay for CFLAR gene using HepaRG (AID 2283455)
# Outline: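 HepaRG cells were plated for 48 h, switched to serum-free induction medium, then exposed in duplicate for 48 h to 8 concentrations (top 100 uM, half-log steps, 0.5% DMSO). CFLAR mRNA was measured by qRT-PCR, normalized to ACTB, GAPDH and POLR2A.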
# [3] = read-out: Forkhead box O1 (FOXO1), FOXO1 (gene 2308); experiment: LTEA_HepaRG_FOXO1: Life Technologies and Expression Analysis (LTEA) Assay for Forkhead box O1 (FOXO1) using HepaRG (AID 2283456)
# Outline: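 Differentiated human HepaRG cells in serum-free induction medium were exposed in duplicate for 48 h to eight half-log concentrations (top 100 uM, 0.5% DMSO). FOXO1 mRNA was measured by TaqMan qRT-PCR, normalised to ACTB, GAPDH and POLR2A, and fitted bidirectionally against DMSO.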
# [4] = read-out: growth arrest and DNA damage 45 (GADD45A), GADD45A (gene 1647); experiment: LTEA_HepaRG_GADD45A: Life Technologies and Expression Analysis (LTEA) Assay for growth arrest and DNA damage 45 (GADD45A) using HepaRG (AID 2283458)
# Outline: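 Human HepaRG liver cells are treated in duplicate for 48 h with chemicals in 0.5% DMSO, highest concentration 100 uM. Expression is read by qRT-PCR and analyzed in both directions against vehicle.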
# [5] = read-out: Forkhead box O3 (FOXO3), FOXO3 (gene 2309); experiment: LTEA_HepaRG_FOXO3: Life Technologies and Expression Analysis (LTEA) Assay for Forkhead box O3 (FOXO3) using HepaRG (AID 2283459)
# Outline: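 Differentiated human HepaRG cells in serum-free induction medium were exposed in duplicate for 48 h to eight half-log concentrations up to 100 uM in 0.5% DMSO. FOXO3 mRNA was quantified by qRT-PCR, normalized to ACTB, GAPDH and POLR2A, with bidirectional fitting versus DMSO.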
# [6] = read-out: ABC Transporter (ABCB1), ABCB1 (gene 5243); experiment: LTEA_HepaRG_ABCB1: Life Technologies and Expression Analysis (LTEA) Assay for ABC Transporter (ABCB1) using HepaRG (AID 2283460)
# Outline: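 Differentiated human HepaRG cells, plated 48 h then switched to serum-free induction medium, were exposed in duplicate to eight half-log concentrations up to 100 uM in 0.5% DMSO for 48 h. ABCB1 mRNA was measured by TaqMan qRT-PCR, normalized to ACTB/GAPDH/POLR2A.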
# [7] = read-out: growth arrest and DNA damage 45 (GADD45B), GADD45B (gene 4616); experiment: LTEA_HepaRG_GADD45B: Life Technologies and Expression Analysis (LTEA) Assay for growth arrest and DNA damage 45 (GADD45B) using HepaRG (AID 2283461)
# Outline: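 Differentiated human HepaRG cells in serum-free induction medium exposed 48 h in duplicate to eight concentrations, top 100 uM, half-log steps, 0.5% DMSO. GADD45B mRNA by TaqMan qRT-PCR, normalized to ACTB, GAPDH, POLR2A; bidirectional fit versus DMSO.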
# [8] = read-out: ABC Transporter (ABCC3), ABCC3 (gene 8714); experiment: LTEA_HepaRG_ABCC3: Life Technologies and Expression Analysis (LTEA) Assay for ABC Transporter (ABCC3) using HepaRG (AID 2283462)
# Outline: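 Differentiated human HepaRG cells exposed 48 h in serum-free induction medium, 0.5% DMSO vehicle, 8-point half-log series to 100 uM in duplicate. ABCC3 mRNA by qRT-PCR, normalised to ACTB, GAPDH, POLR2A; bidirectional fit vs DMSO.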
# [9] = read-out: ABC Transporter (ABCB11), ABCB11 (gene 8647); experiment: LTEA_HepaRG_ABCB11: Life Technologies and Expression Analysis (LTEA) Assay for ABC Transporter (ABCB11) using HepaRG (AID 2283463)
# Outline: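 Differentiated human HepaRG cells were exposed for 48 h in serum-free induction medium to eight half-log concentrations up to 100 uM in 0.5% DMSO. ABCB11 mRNA was quantified by qRT-PCR, normalized to ACTB, GAPDH and POLR2A, and fitted bidirectionally versus DMSO.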
# [10] = read-out: ABC Transporter (ABCC2), ABCC2 (gene 1244); experiment: LTEA_HepaRG_ABCC2: Life Technologies and Expression Analysis (LTEA) Assay for ABC Transporter (ABCC2) using HepaRG (AID 2283464)
# Outline: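 Differentiated HepaRG cells in serum-free induction medium exposed 48 h to eight half-log concentrations up to 100 uM, 0.5% DMSO, in duplicate. ABCC2 mRNA measured by qRT-PCR (TaqMan, Fluidigm), normalized to ACTB, GAPDH and POLR2A. Fitted in both directions against DMSO.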
# [11] = read-out: Broad substrate specificity ATP-binding cassette transporter ABCG2 (Homo sapiens) (UniProt Q9UNQ0); experiment: LTEA_HepaRG_ABCG2: Life Technologies and Expression Analysis (LTEA) Assay for ABC Transporter (ABCG2) using HepaRG (AID 2283465)
# Outline: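 Differentiated HepaRG cells in serum-free induction medium were exposed for 48 h, in duplicate, to eight half-log concentrations up to 100 uM in 0.5% DMSO. ABCG2 mRNA was measured by TaqMan qRT-PCR, normalized to ACTB, GAPDH and POLR2A, and fitted bidirectionally versus DMSO.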
# [12] = read-out: Peroxisomal acyl-coenzyme A oxidase 1 (ACOX1) gene, ACOX1 (gene 51); experiment: LTEA_HepaRG_ACOX1: Life Technologies and Expression Analysis (LTEA) Assay for Peroxisomal acyl-coenzyme A oxidase 1 (ACOX1) gene using HepaRG (AID 2283467)
# Outline: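 Differentiated human HepaRG cells were exposed in duplicate for 48 h in serum-free induction medium to eight half-log concentrations up to 100 uM in 0.5% DMSO. ACOX1 mRNA was then quantified by TaqMan qRT-PCR, normalized to ACTB, GAPDH and POLR2A.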
# [13] = read-out: Alkaline Phosphatase, Placental (ALPP) gene, ALPP (gene 250); experiment: LTEA_HepaRG_ALPP: Life Technologies and Expression Analysis (LTEA) Assay for Alkaline Phosphatase, Placental (ALPP) gene using HepaRG (AID 2283468)
# Outline: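 HepaRG cells plated 48 h, then exposed in duplicate for 48 h in serum-free induction medium to 8-point half-log series from 100 uM in 0.5% DMSO. ALPP mRNA by TaqMan qRT-PCR, normalized to ACTB/GAPDH/POLR2A; bidirectional fit versus DMSO.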
# [14] = read-out: Bcl-2 (BAD) gene, BAD (gene 572); experiment: LTEA_HepaRG_BAD: Life Technologies and Expression Analysis (LTEA) Assay for Bcl-2 (BAD) gene using HepaRG (AID 2283469)
# Outline: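 Differentiated human HepaRG cells in serum-free induction medium were exposed in duplicate for 48 h to eight concentrations (top 100 uM, half-log steps, 0.5% DMSO). BAD mRNA was quantified by qRT-PCR normalised to ACTB, GAPDH and POLR2A, with bidirectional fitting versus DMSO.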
# [15] = read-out: Bcl-2 (BAX) gene, BAX (gene 581); experiment: LTEA_HepaRG_BAX: Life Technologies and Expression Analysis (LTEA) Assay for Bcl-2 (BAX) gene using HepaRG (AID 2283470)
# Outline: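 Concentration-response endpoint fitted in both directions relative to 0.5% DMSO vehicle. Human HepaRG cultures receive test chemicals for 48 h at up to 100 uM; BAX mRNA is quantified by qRT-PCR against housekeeping genes.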
# [16] = read-out: adenosine kinase (ADK) gene, ADK (gene 132); experiment: LTEA_HepaRG_ADK: Life Technologies and Expression Analysis (LTEA) Assay for adenosine kinase (ADK) gene using HepaRG (AID 2283471)
# Outline: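 ADK expression quantified by qRT-PCR, normalised to three housekeeping genes, after 48 h exposure of HepaRG cells to eight concentrations (top 100 uM, half-log steps, duplicate, 0.5% DMSO). Up- or down-regulation fitted relative to vehicle.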
# [17] = read-out: Alpha-fetoprotein (AFP) gene, AFP (gene 174); experiment: LTEA_HepaRG_AFP: Life Technologies and Expression Analysis (LTEA) Assay for Alpha-fetoprotein (AFP) gene using HepaRG (AID 2283472)
# Outline: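 After a 48 h plating period, cells are moved to serum-free induction medium and dosed in duplicate (100 uM maximum, half-log dilutions, 0.5% DMSO) for another 48 h. Total RNA goes to TaqMan qRT-PCR; AFP signal is housekeeping-normalized.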
# BCL2L11 (gene 10018) = experiment: LTEA_HepaRG_BCL2L11: Life Technologies and Expression Analysis (LTEA) Assay for Bcl-2 (BCL2L11) gene using HepaRG (AID 2283473)
# Outline: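 Differentiated human HepaRG cells were exposed 48 h in serum-free induction medium to eight half-log concentrations up to 100 uM in 0.5% DMSO, in duplicate. BCL2L11 mRNA was quantified by TaqMan qRT-PCR, normalized to ACTB, GAPDH and POLR2A; induction or repression fitted versus DMSO.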
# [18] = read-out: ATP-citrate lyase (ACLY), ACLY (gene 47); experiment: LTEA_HepaRG_ACLY: Life Technologies and Expression Analysis (LTEA) Assay for ATP-citrate lyase (ACLY) using HepaRG (AID 2283466)
# Outline: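 Differentiated human HepaRG cells in serum-free induction medium exposed 48 h, in duplicate, to eight half-log concentrations from 100 uM top in 0.5% DMSO; ACLY mRNA measured by qRT-PCR, normalized to ACTB, GAPDH, POLR2A, fitted bidirectionally versus DMSO.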
# Chain of Broad substrate specificity ATP-binding cassette transporter ABCG2 (Homo sapiens) (Q9UNQ0 whole entry, looked up): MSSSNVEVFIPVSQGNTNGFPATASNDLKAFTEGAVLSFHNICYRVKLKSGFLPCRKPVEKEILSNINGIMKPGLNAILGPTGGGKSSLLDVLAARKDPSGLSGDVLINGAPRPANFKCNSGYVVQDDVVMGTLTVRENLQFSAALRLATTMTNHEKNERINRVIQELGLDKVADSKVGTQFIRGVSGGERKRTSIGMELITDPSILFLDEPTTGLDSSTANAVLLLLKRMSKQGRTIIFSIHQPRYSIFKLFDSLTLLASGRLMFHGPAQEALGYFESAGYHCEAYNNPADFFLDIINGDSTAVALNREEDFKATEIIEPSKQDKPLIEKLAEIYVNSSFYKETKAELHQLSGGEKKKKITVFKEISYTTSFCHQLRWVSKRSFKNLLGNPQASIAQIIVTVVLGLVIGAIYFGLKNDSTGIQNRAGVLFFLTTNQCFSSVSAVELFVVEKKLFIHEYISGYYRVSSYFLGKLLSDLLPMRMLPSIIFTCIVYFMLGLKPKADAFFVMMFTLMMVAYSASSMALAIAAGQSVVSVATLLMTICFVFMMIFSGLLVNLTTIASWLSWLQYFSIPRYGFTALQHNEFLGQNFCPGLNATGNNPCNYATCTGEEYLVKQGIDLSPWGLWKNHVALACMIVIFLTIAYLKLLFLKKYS
structure (smiles),measurement,setting,value
C=CCC1=C(C)[C@@H](OC(=O)[C@@H]2[C@@H](C=C(C)C)C2(C)C)CC1=O,AC50,[1],63 µM (active)
same,outcome,[2],inactive
same,outcome,[3],inactive
same,outcome,[4],inactive
same,outcome,[5],inactive
same,AC50,[6],0.086 µM (active)
same,outcome,[7],inactive
same,AC50,[8],74.2 µM (active)
same,AC50,[9],50 µM (active)
same,outcome,[10],inactive
same,outcome,[11],inactive
same,outcome,[12],inactive
same,AC50,[13],81.2 µM (active)
same,outcome,[14],inactive
same,outcome,[15],inactive
same,outcome,[16],inactive
same,AC50,[17],50 µM (active)
same,outcome,BCL2L11 (gene 10018),inactive
Oc1ccccc1-c1ccccc1,outcome,[1],inactive
same,outcome,[2],inactive
same,outcome,[4],inactive
same,outcome,[5],inactive
same,outcome,[6],inactive
same,outcome,[7],inactive
same,outcome,[8],inactive
same,outcome,[9],inactive
same,outcome,[10],inactive
same,outcome,[11],inactive
same,outcome,[18],inactive
same,outcome,[12],inactive
same,outcome,[13],inactive
same,outcome,[14],inactive
same,outcome,[15],inactive
same,outcome,[16],inactive
same,outcome,[17],inactive
same,outcome,BCL2L11 (gene 10018),inactive
N#Cc1cc(Br)c(O)c(Br)c1,AC50,[1],73.6 µM (active)
same,AC50,[2],10 µM (active)
same,AC50,[3],40 µM (active)
same,AC50,[4],72.5 µM (active)
same,AC50,[6],12.1 µM (active)
same,AC50,[7],27.1 µM (active)
same,AC50,[8],9.48 µM (active)
same,AC50,[9],19.9 µM (active)
same,AC50,[10],14 µM (active)
same,AC50,[11],10.2 µM (active)
same,AC50,[12],11.1 µM (active)
same,AC50,[13],8.91 µM (active)
same,outcome,[14],inactive
same,outcome,[15],inactive
same,AC50,[16],6.14 µM (active)
same,AC50,[17],13.9 µM (active)
same,AC50,BCL2L11 (gene 10018),10.4 µM (active)
